Results taken from PubChem BioAssay AID1159580 (chemical genetic matrix, 2015).
Among all 5,500 compounds or so, about 2,000 (36%) were called active. About 18% were inconclusive and are not listed. The list shows a part of the results. A number with no mark means an inactive call. No stated cut-off is given here; in the data, active means normalized growth mostly below about 0.91 (no sharp cut-off); inconclusive means no clear call, values can overlap the other calls; inactive means mostly above about 0.92.

Assay: chemical genetic growth profiling, strain panel (AID 1159580);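 further: tested at 20 µM; growth read once vehicle control cultures reached saturation at 30 °C; 1 = growth at the plate median or of vehicle wells; lower values mean less growth of the strain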
Conditions: growth OD

SMILES: COc1cc(OC)c2c(OC)c(-c3ccc4c(c3)OCO4)c(=O)oc2c1
- normalized growth (S. cerevisiae deletion strains, locus YJR075W, strain HOC1, active compounds read low): 0.972
- normalized growth (S. cerevisiae deletion strains, locus YKL009W, strain mrt4, active compounds read low): 1
- normalized growth (S. cerevisiae deletion strains, locus YKL068W, active compounds read low): 0.984
- normalized growth (S. cerevisiae deletion strains, locus YKL085W, strain MDH1 (second series), active compounds read low): 0.99
- normalized growth (S. cerevisiae deletion strains, locus YKL085W, strain MDH1, active compounds read low): 0.99
- normalized growth (S. cerevisiae deletion strains, locus YKL160W, strain elf1, active compounds read low): 0.931
- normalized growth (S. cerevisiae deletion strains, locus YKL190W, strain CNB1, active compounds read low): 0.984
- normalized growth (S. cerevisiae deletion strains, locus YKR001C, strain vps1, active compounds read low): 0.927
- normalized growth (S. cerevisiae deletion strains, locus YKR026C, strain gcn3, active compounds read low): 0.992
- normalized growth (S. cerevisiae deletion strains, locus YKR091W, strain srl3, active compounds read low): 0.978
- normalized growth (S. cerevisiae deletion strains, locus YLL001W, strain dnm1, active compounds read low): 0.97
- normalized growth (S. cerevisiae deletion strains, locus YLL026W, active compounds read low): 0.979
- normalized growth (S. cerevisiae deletion strains, locus YLL041C, strain sdh2, active compounds read low): 0.987
- normalized growth (S. cerevisiae deletion strains, locus YLR027C, strain aat2, active compounds read low): 0.934
- normalized growth (S. cerevisiae deletion strains, locus YLR039C, strain RIC1, active compounds read low): 0.865
- normalized growth (S. cerevisiae deletion strains, locus YLR058C, strain SHM2, active compounds read low): 0.99
- normalized growth (S. cerevisiae deletion strains, locus YLR102C, strain apc9, active compounds read low): 1
- normalized growth (S. cerevisiae deletion strains, locus YLR113W, strain HOG1, active compounds read low): 0.917
- normalized growth (S. cerevisiae deletion strains, locus YLR221C, strain rsa3, active compounds read low): 0.943
- normalized growth (S. cerevisiae deletion strains, locus YLR258W, strain gsy2, active compounds read low): 0.959
- normalized growth (S. cerevisiae deletion strains, locus YLR262C, strain YPT6 (second series), active compounds read low): 0.783 (active)
- normalized growth (S. cerevisiae deletion strains, locus YLR262C, strain YPT6, active compounds read low): 0.879
- normalized growth (S. cerevisiae deletion strains, locus YLR268W, strain sec22, active compounds read low): 0.946
- normalized growth (S. cerevisiae deletion strains, locus YLR320W, strain mms22, active compounds read low): 0.867 (active)
- normalized growth (S. cerevisiae deletion strains, locus YLR330W, strain CHS5, active compounds read low): 0.991
- normalized growth (S. cerevisiae deletion strains, locus YLR342W, strain FKS1 (second series), active compounds read low): 0.952
- normalized growth (S. cerevisiae deletion strains, locus YLR342W, strain FKS1, active compounds read low): 0.957
- normalized growth (S. cerevisiae deletion strains, locus YLR357W, strain rsc2, active compounds read low): 0.997
- normalized growth (S. cerevisiae deletion strains, locus YLR370C, strain arc18, active compounds read low): 0.981
- normalized growth (S. cerevisiae deletion strains, locus YLR371W, strain rom2, active compounds read low): 0.984
- normalized growth (S. cerevisiae deletion strains, locus YLR384C, strain iki3, active compounds read low): 0.977
- normalized growth (S. cerevisiae deletion strains, locus YLR418C, strain cdc73, active compounds read low): 0.849
- normalized growth (S. cerevisiae deletion strains, locus YML016C, strain PPZ1, active compounds read low): 0.985
- normalized growth (S. cerevisiae deletion strains, locus YML032C, strain rad52, active compounds read low): 0.995
- normalized growth (S. cerevisiae deletion strains, locus YML120C, strain ndi1, active compounds read low): 0.998
- normalized growth (S. cerevisiae deletion strains, locus YML124C, strain tub3, active compounds read low): 0.986
- normalized growth (S. cerevisiae deletion strains, locus YMR058W, strain fet3, active compounds read low): 0.962
- normalized growth (S. cerevisiae deletion strains, locus YMR078C, strain ctf18, active compounds read low): 0.991
- normalized growth (S. cerevisiae deletion strains, locus YMR125W, strain sto1, active compounds read low): 1
- normalized growth (S. cerevisiae deletion strains, locus YMR129W, active compounds read low): 0.989
- normalized growth (S. cerevisiae deletion strains, locus YMR205C, strain PFK2, active compounds read low): 0.866 (active)
- normalized growth (S. cerevisiae deletion strains, locus YMR223W, strain ubp8, active compounds read low): 0.981
- normalized growth (S. cerevisiae deletion strains, locus YMR231W, strain pep5, active compounds read low): 0.973
- normalized growth (S. cerevisiae deletion strains, locus YMR263W, strain SAP30, active compounds read low): 0.966
- normalized growth (S. cerevisiae deletion strains, locus YMR307W, strain GAS1, active compounds read low): 0.905
- normalized growth (S. cerevisiae deletion strains, locus YNL067W, strain RPL9B, active compounds read low): 0.99
- normalized growth (S. cerevisiae deletion strains, locus YNL071W, strain lat1, active compounds read low): 0.816 (active)
- normalized growth (S. cerevisiae deletion strains, locus YNL128W, strain TEP1, active compounds read low): 1
- normalized growth (S. cerevisiae deletion strains, locus YNL153C, strain GIM3, active compounds read low): 0.988
- normalized growth (S. cerevisiae deletion strains, locus YNL183C, strain NPR1, active compounds read low): 0.888
- normalized growth (S. cerevisiae deletion strains, locus YNL209W, strain ssb2, active compounds read low): 0.987
- normalized growth (S. cerevisiae deletion strains, locus YNL233W, strain BNI4, active compounds read low): 0.965
- normalized growth (S. cerevisiae deletion strains, locus YNL248C, strain rpa49, active compounds read low): 0.978
- normalized growth (S. cerevisiae deletion strains, locus YNL250W, strain rad50, active compounds read low): 0.997
- normalized growth (S. cerevisiae deletion strains, locus YNL271C, strain bni1, active compounds read low): 0.987
- normalized growth (S. cerevisiae deletion strains, locus YNL298W, strain CLA4, active compounds read low): 0.997
- normalized growth (S. cerevisiae deletion strains, locus YNL307C, strain MCK1, active compounds read low): 0.792 (active)
- normalized growth (S. cerevisiae deletion strains, locus YNL322C, strain KRE1 (second series), active compounds read low): 0.993
- normalized growth (S. cerevisiae deletion strains, locus YNL322C, strain KRE1, active compounds read low): 0.993
- normalized growth (S. cerevisiae deletion strains, locus YNR049C, strain mso1, active compounds read low): 0.992
- normalized growth (S. cerevisiae deletion strains, locus YNR052C, strain pop2, active compounds read low): 0.991
- normalized growth (S. cerevisiae deletion strains, locus YOL006C, strain TOP1, active compounds read low): 0.89
- normalized growth (S. cerevisiae deletion strains, locus YOL012C, strain htz1): 0.711
- normalized growth (S. cerevisiae deletion strains, locus YOL147C, strain pex11, active compounds read low): 0.985
- normalized growth (S. cerevisiae deletion strains, locus YOR001W, strain rrp6, active compounds read low): 0.991
- normalized growth (S. cerevisiae deletion strains, locus YOR061W, strain CKA2, active compounds read low): 0.989
- normalized growth (S. cerevisiae deletion strains, locus YOR069W, strain VPS5, active compounds read low): 0.988
- normalized growth (S. cerevisiae deletion strains, locus YOR070C, strain gyp1, active compounds read low): 0.977
- normalized growth (S. cerevisiae deletion strains, locus YOR080W, strain dia2, active compounds read low): 0.989
- normalized growth (S. cerevisiae deletion strains, locus YOR083W, strain WHI5, active compounds read low): 0.937
- normalized growth (S. cerevisiae deletion strains, locus YOR106W, strain vam3, active compounds read low): 0.957
- normalized growth (S. cerevisiae deletion strains, locus YOR136W, strain idh2, active compounds read low): 0.99
- normalized growth (S. cerevisiae deletion strains, locus YOR144C, strain elg1, active compounds read low): 0.982
- normalized growth (S. cerevisiae deletion strains, locus YOR184W, strain ser1, active compounds read low): 0.891
- normalized growth (S. cerevisiae deletion strains, locus YOR231W, strain MKK1, active compounds read low): 0.943
- normalized growth (S. cerevisiae deletion strains, locus YOR265W, strain rbl2, active compounds read low): 0.981
- normalized growth (S. cerevisiae deletion strains, locus YOR270C, strain vph1, active compounds read low): 0.835
- normalized growth (S. cerevisiae deletion strains, locus YOR290C, strain snf2, active compounds read low): 0.932
- normalized growth (S. cerevisiae deletion strains, locus YOR316C, strain cot1, active compounds read low): 0.983
- normalized growth (S. cerevisiae deletion strains, locus YPL051W, strain arl3, active compounds read low): 0.899 (active)
- normalized growth (S. cerevisiae deletion strains, locus YPL055C, strain LGE1, active compounds read low): 0.949
- normalized growth (S. cerevisiae deletion strains, locus YPL078C, strain atp4, active compounds read low): 0.945
- normalized growth (S. cerevisiae deletion strains, locus YPL106C, strain sse1, active compounds read low): 0.945
- normalized growth (S. cerevisiae deletion strains, locus YPL240C, strain hsp82, active compounds read low): 0.984
- normalized growth (S. cerevisiae deletion strains, locus YPL241C, strain CIN2, active compounds read low): 0.992
- normalized growth (S. cerevisiae deletion strains, locus YPL256C, strain CLN2, active compounds read low): 0.959
- normalized growth (S. cerevisiae deletion strains, locus YPR119W, strain clb2, active compounds read low): 0.97
- normalized growth (S. cerevisiae deletion strains, locus YPR141C, strain kar3, active compounds read low): 1
- normalized growth (S. cerevisiae deletion strains, locus YPR163C, strain tif3, active compounds read low): 0.969
- normalized growth (S. cerevisiae deletion strains, locus YPR167C, strain met16, active compounds read low): 0.989
- normalized growth (S. cerevisiae deletion strains, strain wtn01, active compounds read low): 0.968
- normalized growth (S. cerevisiae strains, strain wild type, active compounds read low): 0.982
